From PubChem
uPA surface inh – blocks generation of uPA at the cell surface; cell surface uPA generation assay, qHTS; Potency, µM (titrated, usually from 38.3 µM), for inactives: at the highest dose activity change, negative = inhibition, actives largely listed as inhibitors; 330,000 compounds, 0.31% hits; active means well fitted inhibition curve with a large enough effect; inconclusive means small, poorly fitted or top-dose-only effect; inactive means no such curve, though single readings can be large or run the other way; tested in mouse RAW 264.7 cells; further: potency means the concentration at half of the fitted maximal effect; on the % scale 0 is the no-effect control and ±100 the full control effect; nearly all actives have a fitted effect of over 55% in size
D3 antag – D3 dopamine receptor (human) antagonism; D3R cells, DiscoveRx beta-arrestin luminescence, antagonist mode; active compounds read low; max response, negative = inhibition, %; 360,000 compounds, 2.5% hits; in the data active means max response below about -50%; inconclusive means no clear call, values can overlap the other calls; further: on the % scale 0 is the no-effect control and ±100 the full control effect
Target sequence (P35462 whole entry, looked up): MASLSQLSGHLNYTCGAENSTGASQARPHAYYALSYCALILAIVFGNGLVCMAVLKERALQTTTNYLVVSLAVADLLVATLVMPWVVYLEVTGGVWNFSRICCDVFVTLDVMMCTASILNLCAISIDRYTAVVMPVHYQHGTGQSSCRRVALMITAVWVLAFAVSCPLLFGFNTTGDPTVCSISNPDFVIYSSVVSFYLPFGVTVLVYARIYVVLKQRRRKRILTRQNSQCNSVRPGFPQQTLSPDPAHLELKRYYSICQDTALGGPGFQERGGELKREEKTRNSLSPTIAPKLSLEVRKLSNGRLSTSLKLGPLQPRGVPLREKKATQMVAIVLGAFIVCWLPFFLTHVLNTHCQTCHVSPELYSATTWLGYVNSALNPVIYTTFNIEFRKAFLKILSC
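Cells expressing the human receptor were seeded at 1500 cells/well, incubated overnight at 37 degrees C in 5% CO2, then exposed to library compounds with dopamine controls for 90 minutes at 37 degrees C before luminescent detection.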
D3 ag – activates the human D3 dopamine receptor | P35462 | D3R DiscoveRx beta-arrestin cells, luminescence, 90 min | max activation, % | 410,000 compounds, 0.58% hits | AID 652048; in the data active means max activation above about 30%; further: 0% is about no effect
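Agonist mode: compounds and dopamine controls were applied to plated cells for 90 min at 37 degrees C after an overnight attachment at 1500 cells/well. Luminescent read-out followed 30 - 60 minutes at room temperature with DiscoveRx detection reagent.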
RGS4 inhibitor – blocks human RGS4-accelerated GTP hydrolysis | AID 504845 | Transcreener GDP fluorescence polarization, RGS4-accelerated GTP hydrolysis | P49798 | 390,000 compounds, 0.039% hits | Potency, µM (series often up to 114 µM), inactives show at the highest dose activity change, negative = inhibition, usual class: inhibitors; active means well fitted inhibition curve with a large enough effect; inconclusive means small, poorly fitted or top-dose-only effect; inactive means no such curve, though single readings can be large or run the other way; further: potency means the concentration at half of the fitted maximal effect; on the % scale 0 is the no-effect control and ±100 the full control effect; nearly all actives have a fitted effect of over 75% in size
Target sequence (P49798 whole entry, looked up): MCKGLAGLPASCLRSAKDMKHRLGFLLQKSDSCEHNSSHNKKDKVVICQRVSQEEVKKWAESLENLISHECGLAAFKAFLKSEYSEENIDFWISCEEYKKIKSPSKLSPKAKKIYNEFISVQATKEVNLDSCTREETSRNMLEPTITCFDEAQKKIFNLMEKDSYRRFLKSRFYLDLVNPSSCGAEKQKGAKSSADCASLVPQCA
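MLSMR compounds (23 nl, pin-transferred) preincubated 10 min at room temperature with a 500nM (2x) first reagent, then RGS4 at 900nM (2x) plus Transcreener GDP mix added; fluorescence polarization (620/688 nm) read before and after 90 min at 30 °C.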
An asterisk follows results filed as active; ? = inconclusive; · = no result shown; ! = not confirmed by another sample; [ ] = another dose, or the depositor's remark. Most compounds without a hit are left out; they make up all but 3.1% or so of the library.

SMILES	uPA surface inh	D3 antag	D3 ag	RGS4 inhibitor
OC(CCCN1CCCCC1)(c1ccccc1)c1ccccc1	-12%	-101*	-98	-1%
OC1c2cc(Cl)cc(Cl)c2N=C2CCCN21 (configuration not stated)	·	-59*	-12	·
CN1C(=O)/C(=C2/C=Cc3ccccc3N2CCCS(=O)(=O)O)SC1=S	3%	-125*	-25	-6%
Cc1ccccc1OCCCCCNCCO	·	-15	-33	-28%
CC1=C([N+](=O)[O-])C(c2cccc(Br)c2)C2=C(N1)c1ccccc1C2=O (configuration not stated)	-10%	-94*	2	-47%
CNCCCC1c2ccccc2C=Cc2ccccc21	?	-99*	-87	9%[56.9 µM]
Cc1ccc(CCNS(=O)(=O)c2cnc[nH]2)cc1	3%	-66*	-4	5%
O=Nc1ccc2oc(=O)ccc2c1	·	·	·	6µM*
S=c1[nH]nc(-c2cc(-c3ccco3)[nH]n2)n1-c1ccccc1Cl	-1%	-52*	-4	-10%
CCOc1cccc(CC(=O)N2CCc3c([nH]c4ccccc34)C2c2ccc(C)cc2)c1OCC (configuration not stated)	·	·	6	2%
Cc1ccc(S(=O)(=O)Nc2ccc(O)c3ccccc23)c(C)c1	4%	-53*	-13	-12%
COc1ccc(-c2noc(COc3ccc(Br)cc3C)n2)cc1OC	·	·	2	17%
CCCCOC(=O)Nc1nnc(-c2ccccc2OC)s1	2%	15	-5	13%
Cc1ccc(S(=O)(=O)N2CC3(O)CN(C(=O)OC(C)C)N(C(=O)OC(C)C)CC3(OC(=O)NC3CCCC3)C2)cc1 (configuration not stated)	·	30	5	·
Cc1ccccc1C(=O)NC1CCN(Cc2nnnn2C2CCCC2)CC1	-3%	?	0	19%
O=C(NCCN1CCC(Cc2ccccc2)CC1)C1CCCN(S(=O)(=O)c2cnc[nH]2)C1 (configuration not stated)	9%	-77*	-15	7%
Cc1ccc(CSc2nc3cccnc3n2Cc2ccc(C(=O)NCCc3cccs3)cc2)cc1	·	·	-18	-5%
CCc1nnc(NS(=O)(=O)c2ccc(NC(=O)c3cccc(Cl)c3)cc2)s1	6%	-68*	-18	9%
O=C(CNCc1ccccc1Cl)Nc1ccccc1N1CCCCC1	-6%	-60*	-24	-7%
O=C(c1cccc(F)c1)N1CCN(Cc2c[nH]c3ccccc23)CC1	-6%	-8	-14	4%
Cc1ccc(CCNC(=O)C2CCC(=O)N2CCc2ccccc2)cc1 (configuration not stated)	1%	-15	6	-5%[56.9 µM]
CCOC(=O)CSc1nc2ccccc2c(=O)n1NC(=O)c1ccccc1	·	7	35*	21%
CC(=O)N1CCc2c(sc3c2c(=O)n(-c2ccccc2)c(=O)n3CC(=O)c2ccc(F)cc2)C1	·	·	-5	-2%
Cc1ccccc1C(=O)OCCN(C)Cc1ccccc1	-1%	-70*	-14	0%
O=C(NCCCN1CCN(c2ccc(F)cc2)CC1)C1CCCN(c2ncnc3c2nc2n3CCCCC2)C1 (configuration not stated)	-14%	-55*	-11	-19%
SMILES	uPA surface inh	D3 antag	D3 ag	RGS4 inhibitor
O=c1oc(-c2ccccc2F)nc2c1cnn2-c1ccccc1	-1%	-65*	-23	2%
Cc1cccc(C)c1Nc1ncccc1C(=O)O	·	·	11	·
CCN(CC)CCNC1=NCCn2c1cc1cc(OC)ccc12	4%	-8	1	-28%[56.9 µM]
CSc1ncccc1C(=O)NC1CCN(Cc2ccccc2)CC1	4%	-60*	-12	1%
CCOc1ccccc1NC(=O)N1CCC2(CC1)Oc1ccccc1C(=O)N2Cc1ccccc1F	·	·	-11	3%
O=C(Nc1cccc(Cl)c1)c1cc2c(=O)[nH]c3ccccc3c2s1	·	·	3	-16%
COc1ccc(S(=O)(=O)N2CCN(C(=O)[C@H](Cc3ccccc3)NC(=O)c3ccco3)CC2)cc1	2%	1	-1	8%
COc1cc(/C=C/c2cc(C(=O)O)c3ccccc3n2)ccc1OC(F)F	2.8µM*	-11	2	28%
O=C(CN1C2CCCC1CC(NC(=O)C1CCCCC1)C2)Nc1ccccc1 (configuration not stated)	-2%	2	-8	-13%
Cc1cccc(C(=O)CC(=O)c2cc(Cl)ccc2O)c1	-9%	-79*	0	-1%[56.9 µM]
CN1CCN(c2ccc(CNC(=O)C3Cc4c(-c5ccc(Cl)cc5)ccnc4O3)cc2)CC1 (configuration not stated)	·	-56*	-28	·
O=C1c2ccccc2C(=O)N1CCCCc1cn(C[C@H]2CC[C@@H]([C@@H]3CC[C@H](Cn4cc(CCCCN5C(=O)c6ccccc6C5=O)nn4)O3)O2)nn1	24%	66	51*	-1%
O=C(CCN1CCN(c2ccccc2F)CC1)Nc1ccc2c(c1)OCO2	10%	314	40*	18%
CCOc1nc(NCCc2ccc(OC)c(OC)c2)nc(NC(C)(C)CO)n1	0%	-62*	2	34%
CC1CCC/C=C/C(=O)c2c(O)cc(O)cc2CC(=O)O1 (configuration not stated)	?	-89*	-51	-5%
N#C/C(=C/c1ccc(N2CCOCC2)o1)c1ccc(Cl)cc1	-29%	-105*	-17	?
CCCCC[C@H]1CN(Cc2ccc(OC)cc2)C(=O)[C@@H]1CC(=O)NCc1ccccc1	5%	-2	-6	4%
CCN(CC)C(=O)Cn1c(=O)n(-c2ccc(OC)cc2OC)c(=O)c2c(C)c(C(=O)N(CC)CC)sc21	·	·	-6	15%
O=C(OCc1nc2ccccc2s1)c1ccc(Br)s1	·	-7	-14	-27%
CC1Sc2ccccc2N(CC(=O)N(C(C)C)C(C)C)C1=O (configuration not stated)	4%	-70*	-3	5%
CC(=O)Nc1nnc(CSCc2ccc(F)cc2)s1	12%	-51*	3	-10%
N#CC1=C(N)C(C#N)(C#N)C(c2ccncc2)C2CN(C(=O)OCc3ccccc3)CC=C12 (configuration not stated)	0%	-63*	-14	-54%
NCCCC(O)(P(=O)(O)O)P(=O)(O)O	·	·	10	·
Cc1ccc2oc(=O)c3cc(C(=O)NCCCN4CCc5ccccc5C4)sc3c2c1	18%	-55*	-13	-38%
CCCCc1cc(=O)oc2c(CN3CCN(C)CC3)c(O)ccc12	4%	-17	-7	16%
O=C(c1cc(-c2cccc(Cl)c2)on1)N1CCCCC1	·	·	-10	2%
CCn1cc(S(=O)(=O)c2ccc(C)cc2C)c(=O)c2cc(F)c(N3CCCCC3)cc21	·	·	-5	-14%
Cc1ccccc1Cn1c(COc2ccc(Cl)cc2)nc2ccccc21	·	·	-13	-40%
FC(F)(F)c1nc2nc(Cl)c(Cl)nc2n1CCCN1CCOCC1	·	-57*	-19	·
